The source made the active and inactive calls.

The test can be described thus: osmotic lysis modulators in infected erythrocytes, primary screen, PSAC antagonist project, cell-based, P. falciparum Indochina, OD700, 3 h (AID 1156). The note with it: higher = more signal, called active from +8 up or from −8 down.
Regarding `O=C1NC(=O)C2C1C=CC(C(O)c1cccs1)N2Nc1ccc(Cl)cc1Cl` (centres undefined), the z-score was -0.0207 (inactive).
As for `C=CCNC(=O)[C@H]1[C@@H]2C(=O)O[C@@H](c3ccccc3)[C@@H](c3ccccc3)N2[C@@H](c2ccccc2OCCO)[C@]12C(=O)Nc1ccc(C#CCCO)cc12`, the figure is -0.56 (inactive).
For the compound `CC(C)C(CO)N1C(=O)[C@@H]2C3C(=O)OCCC/C=C\[C@H]3OC23C=CCN(CCN2CCOCC2)C(=O)[C@@H]13` (some centres undefined), the z-score is 0.148 (inactive).
As for `CC(=O)n1cc(C(O)C2C=CC3C(=O)N(c4ccccc4)C(=O)C3N2Nc2ccc([N+](=O)[O-])cc2)c2ccccc21` (centres undefined), the figure is 1.13 (inactive); as for `CCOC(=O)C[C@H]1[C@H](OC(=O)c2ccc(C(=O)c3ccccc3)cc2)[C@@H](NC(=O)c2ccc3ccccc3n2)c2cc(OCCCO)ccc2N1C(=O)c1ccccc1`, -0.883 (inactive).
For the compound `COc1ccc(C#Cc2ccc3c(c2)[C@]2(C(=O)N3)[C@H](C(=O)NC[C@H](O)c3ccccc3)[C@H]3C(=O)O[C@H](c4ccccc4)[C@H](c4ccccc4)N3[C@@H]2c2ccc(O)cc2)cc1`, the z-score was -1.03 (inactive).
With `N#Cc1ccc(NN2C(C(O)C(c3ccccc3)c3ccccc3)C=CC3C(=O)N(c4ccccc4)C(=O)C32)cc1` (centres undefined) the figure was 0.891 (inactive).
Consider `Cc1ccccc1C(O)C1C=CC2C(=O)N(c3ccccc3)C(=O)C2N1Nc1ccc(C(C)C)cc1` (centres undefined), for which the z-score is 0.918 (inactive).
With `CO[C@H]1O[C@H](CO)[C@@H](OC(=O)Nc2cccc(F)c2)[C@H](OC(=O)Nc2ccccc2)[C@@H]1OC(=O)Nc1ccccc1` the figure was -0.476 (inactive).

For the origin of these results see PubChem BioAssay.
